# Assay results: PubChem BioAssay (Tox21)
# Inconclusive results are not listed. A call without a number means that no potency is given here. A structure can be active in one record and inactive in another. The source made the active and inactive calls. Calls come from the whole dose curve; as a rule, active = well fitted inhibition curve with a large enough effect in the repeat runs; inconclusive = weak or mixed curves; inactive = no such curve, though single readings can be large or run the other way.
# Target: Androgen receptor (Homo sapiens) (UniProt P10275)
# Sequence (P10275 whole entry, looked up): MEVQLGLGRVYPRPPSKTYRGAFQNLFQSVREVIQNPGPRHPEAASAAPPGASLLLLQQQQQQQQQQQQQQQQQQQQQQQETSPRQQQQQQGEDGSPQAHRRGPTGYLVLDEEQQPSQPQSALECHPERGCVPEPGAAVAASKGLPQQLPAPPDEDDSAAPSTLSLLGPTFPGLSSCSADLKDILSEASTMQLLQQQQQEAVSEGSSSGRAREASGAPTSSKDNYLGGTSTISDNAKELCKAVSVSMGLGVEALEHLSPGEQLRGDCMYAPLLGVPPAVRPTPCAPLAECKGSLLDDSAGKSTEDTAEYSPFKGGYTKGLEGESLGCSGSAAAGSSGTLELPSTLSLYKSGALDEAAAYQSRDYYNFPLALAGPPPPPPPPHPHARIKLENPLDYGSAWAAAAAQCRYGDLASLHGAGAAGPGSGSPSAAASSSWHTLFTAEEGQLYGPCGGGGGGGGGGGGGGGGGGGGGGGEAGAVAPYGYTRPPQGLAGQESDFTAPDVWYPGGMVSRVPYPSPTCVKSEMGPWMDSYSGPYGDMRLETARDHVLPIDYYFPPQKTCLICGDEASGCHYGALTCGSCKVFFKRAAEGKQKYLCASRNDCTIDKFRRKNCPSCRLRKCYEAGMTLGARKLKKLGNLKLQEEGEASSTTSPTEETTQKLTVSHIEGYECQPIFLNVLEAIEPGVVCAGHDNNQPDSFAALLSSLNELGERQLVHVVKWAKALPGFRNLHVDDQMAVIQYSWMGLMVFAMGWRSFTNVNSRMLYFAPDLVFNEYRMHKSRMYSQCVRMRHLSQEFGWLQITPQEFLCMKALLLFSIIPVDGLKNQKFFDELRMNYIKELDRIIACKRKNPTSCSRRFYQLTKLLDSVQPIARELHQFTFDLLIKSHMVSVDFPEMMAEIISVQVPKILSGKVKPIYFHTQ
# Test: qHTS assay to identify small molecule antagonists of the androgen receptor (AR) signaling pathway using the MDA cell line in the presence of 0.5 nM R1881 (AID 1259243); note: nearly all actives have a fitted effect of over 50% in size
# Conditions: MDA-kb2 MMTV-luciferase, R1881 0.5 nM, 16 h; series mostly up to 92.4 µM
# Source text: U.S. Tox21 Program National Center for Advancing Translational Sciences [NCATS] NIH Chemical Genomics Center [NCGC] U.S. Environmental Protection Agency [EPA] National Institutes of Environmental Health Sciences [NIEHS] National Toxicology Program [NTP] U.S. Food and Drug Administration [FDA] Tox21 Assay Overview: Androgen receptor (AR) is an important member of the nuclear receptor family. Its signaling plays a critical role in AR-dependent prostate cancer and other androgen related diseases. Considerable attention has been given in the past decades to develop methods to study and screen for the environmental chemicals that have the potential to interfere with metabolic homeostasis, reproduction, developmental and behavioral functions. Therefore AR binding assay for screening androgen antagonists can be used to identify potential endocrine disruptors. MDA-kb2 cells (from ATCC, deposited by Wilson et al.) were used to screen for AR inhibitors against Tox21 compound libraries. These cells are human breast carcinoma cells that were stably transfected with a luciferase reporter gene under control of the MMTV promoter that contains response elements for both androgen receptor (AR) and glucocorticoid receptor (GR). The current screening for identification of AR inhibitors against Tox21 libraries used lower concentration (0.5 nM) of R1881 as a stimulator.
# Tox21 Assay Protocol Summary: MDA-kb2 cells (cells cultured without CO2) were dispensed at 3,000 cells/well in 4 uL of culture medium into white wall/solid-bottom 1536-well plates (Corning Life Sciences, Corning, NY) using a Multidrop Combi (ThermoFisher Scientific, Waltham, MA) dispenser. After the assay plates were incubated at a 37C and 0% CO2 for 5 hr, 23 nL of compounds dissolved in DMSO, positive controls or DMSO only was transferred to the assay plate by a Pintool station (Kalypsys, San Diego, CA). The transfer of compounds was followed by the addition of 1 uL of 0.5 nM (final concentration) agonist (R1881)/culture medium using a Flying Reagent Dispenser (FRD, Aurora Discovery, San Diego, CA). The plates were incubated at 37C and 0% CO2 for 16 hr. For luciferase reporter gene assay, 4 uL of ONE-Glo reagent (Promega Corporation, Madison, WI) was added to each well using the FRD and after 30 min incubation at room temperature luminescence intensity was measured using ViewLux plate reader (PerkinElmer, Shelton, CT).
# Potency is the fitted concentration of half-maximal effect.
row,Structure (SMILES),Potency
1,Cc1ccc(O)cc1,inactive
2,CCCN(CCC)S(=O)(=O)c1ccc(C(=O)O)cc1,inactive
3,Cc1ccc(C)c(OCCCC(C)(C)C(=O)O)c1,inactive
4,Oc1ccc(/C=C/c2cc(O)cc(O)c2)cc1,inactive
5,CC(C)(Oc1ccc(C2CC2(Cl)Cl)cc1)C(=O)O (stereo unspecified),inactive
6,C1N2CN3CN1CN(C2)C3,inactive
7,O=C(c1ccccc1)c1ccccc1,inactive
8,Cc1cc(=O)n(-c2ccccc2)n1C,inactive
9,CCCCC(CC)COC(=O)/C=C/c1ccc(OC)cc1 (stereo unspecified),inactive
10,c1ccc2[nH]ccc2c1,2.39 µM (active) and inactive
11,CC(C)[C@@H]1CC[C@@H](C)C[C@H]1O,inactive
